This is part of a sample that, as a whole, favours compounds with a hit. Of some 83,000 tested, about 20% had one in any assay.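 Percent growth is the endpoint: 0 to 100 indicates growth inhibition (40 means 60% inhibition), 0 means no net growth, and negative values indicate cell death.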 Unmarked numbers belong to inactive results. Active and inactive are the calls of the source. Rule for the calls: active = growth percent below 10; inactive = the rest.

Growth data for eight compounds are collected here from PubChem BioAssay (NCI).

What all share (assay): NCI-60 one-dose screen, 48 h (100 = growth as untreated, 0 = no growth, -100 = all killed)
For one experiment, the system named is HCT-15 colon. The conditions noted are these: 10 µM.
The test system of the next experiment is HT29 colon. As to conditions: 10 µM.
The test system of another experiment is SNB-19 CNS. The conditions noted are these: 10 µM.
Another experiment concerns U251 CNS. As to conditions: 10 µM.
In another experiment the test system is PC-3 prostate. The conditions noted are these: 10 µM.
A further experiment has as its system SK-MEL-5 melanoma. As to conditions: 10 µM.
A further experiment deals with UACC-62 melanoma. The conditions noted are these: 10 µM unless noted.
Another experiment has as its system LOX IMVI melanoma. As to conditions: 10 µM.
The next experiment concerns SK-MEL-28 melanoma. As to conditions: 10 µM.
A further experiment concerns SK-MEL-2 melanoma. The conditions noted are these: 10 µM.
For the next experiment, the system named is EKVX NSCLC. As to conditions: 10 µM.
The subject of a further experiment is SN12C renal. The conditions noted are these: 10 µM.
A further experiment has as its system UO-31 renal. As to conditions: 10 µM.
For the next experiment, the system named is TK-10 renal. As to conditions: 10 µM unless noted.
The test system of the next experiment is ACHN renal. As to conditions: 10 µM.
For a further experiment, the system named is CAKI-1 renal. The conditions noted are these: 10 µM.
For a further experiment, the system named is A498 renal. As to conditions: 10 µM.
A further experiment relates to CCRF-CEM leukemia. As to conditions: 10 µM.
Another experiment relates to MOLT-4 leukemia. The conditions noted are these: 10 µM.

In the case of `CCOC(=O)/C(=C/c1ccc(OC)cc1)N(CC)CC`, the growth with HCT-15 colon is 112%; in the experiment on HT29 colon, 109%; in the experiment on SNB-19 CNS, 103%; in the experiment with U251 CNS, 99.1%; with PC-3 prostate it was 95.4%; in the experiment on SK-MEL-5 melanoma, 99.7%. Also, the growth was 102% with UACC-62 melanoma; 97.7% in the experiment on LOX IMVI melanoma; 112% in the experiment with SK-MEL-28 melanoma; 103% with SK-MEL-2 melanoma; 106% with EKVX NSCLC; 102% with SN12C renal. In addition, the growth in the experiment on UO-31 renal is 92.9%; in the experiment on TK-10 renal, 107%; in the experiment on ACHN renal, 113%; in the experiment on CAKI-1 renal, 103%; in the experiment with A498 renal it was 109%; in the experiment on CCRF-CEM leukemia, 100%. Moreover, the growth in the experiment on MOLT-4 leukemia was 99%.
On to `COc1ccc(C2(O)CCCCC2)cc1`, for which the growth was 112% with HCT-15 colon; 106% with HT29 colon; 102% in the experiment with SNB-19 CNS; 100% in the experiment on U251 CNS; 89.7% in the experiment with PC-3 prostate; 98.6% with SK-MEL-5 melanoma. Also, the growth in the experiment on UACC-62 melanoma was 94.7%; in the experiment on LOX IMVI melanoma, 96.1%; in the experiment on SK-MEL-28 melanoma, 120%; in the experiment with SK-MEL-2 melanoma, 107%; in the experiment on EKVX NSCLC, 105%; with SN12C renal, 101%. Besides, the growth in the experiment with UO-31 renal was 97%; in the experiment with TK-10 renal it was 113%; in the experiment with ACHN renal it was 115%; in the experiment with CAKI-1 renal, 100%; with A498 renal it was 86.9%; with CCRF-CEM leukemia, 96.1%. In addition, the growth in the experiment on MOLT-4 leukemia was 97.5%.
Turning to `Cc1c(O)cccc1O`, the growth is 116% in the experiment with HCT-15 colon; 106% with HT29 colon; 97.6% in the experiment on SNB-19 CNS; 98.7% with U251 CNS; 96.9% in the experiment on PC-3 prostate; 106% in the experiment on SK-MEL-5 melanoma. In addition, the growth in the experiment with UACC-62 melanoma is 94.9%; in the experiment on LOX IMVI melanoma, 106%; in the experiment on SK-MEL-28 melanoma, 122%; in the experiment on SK-MEL-2 melanoma, 93.5%; with EKVX NSCLC, 106%; with SN12C renal, 88%. Besides, the growth with UO-31 renal is 111%; with TK-10 renal, 104%; in the experiment with ACHN renal, 107%; in the experiment on CAKI-1 renal, 61%; in the experiment with A498 renal it was 125%; with CCRF-CEM leukemia, 100%. The growth in the experiment with MOLT-4 leukemia was 90%.
In the case of `COc1cc2cc(OC(C)=O)c3cc4c(cc3c2c(OC)c1OC)OCO4`, the growth in the experiment on HCT-15 colon was 99.7%; in the experiment on HT29 colon, 101%; in the experiment on SNB-19 CNS, 105%; with U251 CNS, 103%; with PC-3 prostate, 94.7%; in the experiment on SK-MEL-5 melanoma, 99.5%. Further, the growth is 103% in the experiment with UACC-62 melanoma; 94.9% in the experiment with LOX IMVI melanoma; 105% in the experiment with SK-MEL-28 melanoma; 109% in the experiment with SK-MEL-2 melanoma; 95% in the experiment with EKVX NSCLC; 101% with SN12C renal. Moreover, the growth with UO-31 renal was 89%; in the experiment on TK-10 renal, 101%; in the experiment with ACHN renal, 101%; in the experiment on CAKI-1 renal, 99%; in the experiment on A498 renal it was 92.5%; with CCRF-CEM leukemia, 2.13% (active). In the experiment on MOLT-4 leukemia, the growth is 96.6%.
For the compound `NC(C(=O)O)C(O)c1ccco1` (stereo unspecified), the growth was 99.1% in the experiment with HCT-15 colon; 120% with HT29 colon; 114% in the experiment with SNB-19 CNS; 102% in the experiment on U251 CNS; 96% in the experiment on PC-3 prostate; 104% in the experiment on SK-MEL-5 melanoma. Also, the growth is 113% with UACC-62 melanoma; 103% in the experiment on LOX IMVI melanoma; 107% in the experiment on SK-MEL-28 melanoma; 115% with SK-MEL-2 melanoma; 109% in the experiment with EKVX NSCLC; 111% in the experiment on SN12C renal. The growth in the experiment with UO-31 renal was 96.6%; with TK-10 renal, 101%; in the experiment on ACHN renal, 113%; in the experiment on CAKI-1 renal it was 97.4%; in the experiment with A498 renal, 94.5%; with CCRF-CEM leukemia, 94%. The growth in the experiment on MOLT-4 leukemia was 112%.
Take `O=C(O)c1ccnc(Br)c1`: the growth is 106% in the experiment with HCT-15 colon; 110% in the experiment with HT29 colon; 103% in the experiment with SNB-19 CNS; 100% in the experiment on U251 CNS; 86.1% in the experiment on PC-3 prostate; 93.5% in the experiment with SK-MEL-5 melanoma. The growth is 106% with UACC-62 melanoma; 107% in the experiment with LOX IMVI melanoma; 111% in the experiment with SK-MEL-28 melanoma; 105% with SK-MEL-2 melanoma; 98.1% in the experiment with EKVX NSCLC; 113% in the experiment with SN12C renal. Further, the growth in the experiment on UO-31 renal is 91.4%; with TK-10 renal, 104%; with ACHN renal it was 108%; in the experiment on CAKI-1 renal it was 97.8%; in the experiment on A498 renal, 88.7%; with CCRF-CEM leukemia, 112%. The growth in the experiment with MOLT-4 leukemia is 116%.
Consider `CCOC(=O)Nc1cc2c(c(N)n1)N=C(c1ccccc1)CO2`, for which the growth in the experiment with HCT-15 colon is 6.55% (active); with HT29 colon, 12.2%; with SNB-19 CNS, 37.3%; with U251 CNS it was 21.8%; in the experiment on PC-3 prostate, 29.9%; in the experiment with SK-MEL-5 melanoma it was 10.2%. Further, the growth was 34.9% in the experiment on UACC-62 melanoma; 28.5% in the experiment with LOX IMVI melanoma; 47.6% with SK-MEL-28 melanoma; 19.1% in the experiment with SK-MEL-2 melanoma; 33.4% in the experiment with EKVX NSCLC; 29.3% in the experiment on SN12C renal. For the same compound, the growth with UO-31 renal was 21.3%; in the experiment on TK-10 renal, 53.3%; in the experiment with ACHN renal, 49.9%; in the experiment with CAKI-1 renal it was 24.2%; in the experiment on A498 renal, 52%; with CCRF-CEM leukemia, 13.5%. Also, the growth in the experiment with MOLT-4 leukemia was 15.7%.
Consider `CC1=CC(=O)c2ccccc2C1=O`, for which the growth in the experiment with HCT-15 colon was 102%; in the experiment with HT29 colon it was 112%; in the experiment on SNB-19 CNS it was 101%; with U251 CNS, 101%; in the experiment on PC-3 prostate, 108%; in the experiment with SK-MEL-5 melanoma it was 103%. Also, the growth in the experiment with UACC-62 melanoma was 100%; in the experiment with LOX IMVI melanoma, 96.5%; with SK-MEL-28 melanoma, 116%; in the experiment on SK-MEL-2 melanoma, 110%; in the experiment on EKVX NSCLC, 114%; in the experiment with SN12C renal, 99.3%. Further, the growth is 70% in the experiment with UO-31 renal; 124% in the experiment with TK-10 renal; 95.2% in the experiment on ACHN renal; 97.5% in the experiment with CAKI-1 renal; 103% in the experiment on A498 renal; 114% in the experiment on MOLT-4 leukemia.
